Values joined by “and” are separate entries in the source; they are usually repeats but may differ in a detail not shown here. Identical values can stand only once. Compounds without any hit were thinned out: in the full panel of roughly 83,000, 20% have a hit.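 Activity criterion: percent growth below 10, measured after cells in 96-well plates were exposed to a single compound concentration for 48 hours.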 Active and inactive are the calls of the source.

For this assay, the system named is MDA-MB-468 breast. In words: NCI-60 one-dose screen, 48 h (100 = growth as untreated, 0 = no growth, -100 = all killed). As to conditions: 10 µM unless noted.
With `CC1(C)CN(Cc2ccccc2)CCN1Cc1ccccc1`, the growth was 106% (inactive).

Regarding `CNCc1cccc2c1OCCOCCOCCN(CCN1CCOCC1)S(=O)(=O)c1ccc(cc1)-c1cnc(N)c(n1)C(=O)N2`, the growth was 53.9% (inactive).

As to `CCOC(=O)CCC(NC(=O)c1ccc(N)cc1)C(=O)OCC` (stereo not drawn), the growth is 102% (inactive).

With `O=C(N/N=C/c1ccccc1O)C(=O)Nc1ccc(F)cc1`, the growth is 33% (inactive).

For the compound `Cc1cc(C)cc(NC2=C(Cl)C(=O)c3nc(C)ccc3C2=O)c1`, the growth was -75.8% (active).

`CCN(CC)CCOCC[C@H]1CC[C@H]2[C@@H]3[C@H](C)Cc4cc(OS(N)(=O)=O)ccc4[C@H]3CC[C@]12C`: the growth is -87.2% (active).

For the compound `COc1ccc(-n2nc3c(c2-c2ccc(OC)c(OC)c2)-c2oncc2CC3)cc1`, the growth is 90.1% (inactive).

With `CCN1C(=O)N(CC)C2Nn3c(s/c(=C\c4cccc([N+](=O)[O-])c4)c3=O)=NC21` (stereo not drawn), the growth was 28.8% (inactive).

`COc1cccc(C(=O)N(c2ccc(F)c(F)c2)C(C(=O)NC(C)(C)C)c2cc3c(C)cc(C)cc3nc2Cl)c1` (stereo not drawn): the growth was 35.2% (inactive).

On to `CC1=NN2C(=NC3=C(CCC/C3=C\c3ccc(Cl)cc3)C2c2ccc(Cl)cc2)S1` (stereo not drawn), for which the growth is 95.6% (inactive).

On to `Cc1ccc(S(=O)(=O)Nc2nc3ccccc3nc2Nc2ccc3nsnc3c2)cc1`, for which the growth was 27.4% (inactive) and 35.8% (inactive).

For `O=[N+]([O-])c1ccc(Oc2ccccc2Cl)c([N+](=O)[O-])c1`, the growth is 64.2% (inactive).

`CC(C)(CCc1ccccn1)C(=O)CCCc1ccccn1`: the growth is 107% (inactive).

`C/C1=C\CC[C@@]2(C)O[C@H]2[C@H]2OC(=O)C(CN3CCN(CC4C(=O)O[C@H]5[C@H]4CC/C(C)=C/CC[C@@]4(C)O[C@@H]54)CC3)[C@@H]2CC1` (stereo partly drawn): the growth is 46.1% (inactive).

On to `COc1ccc(C2CC(c3cccs3)=NN2c2ccc(S(N)(=O)=O)cc2)cc1` (stereo not drawn), for which the growth is 8.49% (active).

In the case of `COc1ccc(NC2=C(Cl)C(=O)C(C)=C(C)C2=O)cc1OC`, the growth was -38.8% (active).

With `O=C(NNc1nc2cc(F)cc(F)c2n2cccc12)c1ncccn1`, the growth was 3.64% (active).

Turning to `CCCCCCCCO/N=C\c1c2c(O)c3c(O)c(C)c4c(c3c1O)C(=O)C(C)(O/C=C\C(OC)C(C)C(OC(C)=O)C(C)C(O)C(C)C(O)C(C)/C=C\C=C(\C)C(=O)N2)O4` (stereo not drawn), the growth was 3.49% (active).

As to `c1csc(-c2ccc(CNc3c4ccccc4nc4ccccc34)cc2)c1`, the growth was -72.5% (active).

Turning to `CCN(CC)CCCC(C)Nc1c2c(nc3ccc(OC)cc13)CCCC2` (stereo not drawn), the growth is 98.8% (inactive).

On to `O=C(O)CSCSCC(=O)O`, for which the growth is 91.2% (inactive).

Consider `COC(=O)CCC1=C(C)C2=NC1=CC1=NC(=CC3=NC(=Cc4[nH]c(/c(=C(/C)O)c4C)=C2)C(C(C)=O)=C3C)C(C)=C1CCC(=O)OC`, for which the growth is 108% (inactive).

With `COc1ccc(/C=C(\C#N)n2nnc3c(F)cccc32)cc1`, the growth was -7.36% (active).

As to `COc1ccc(-c2nn(-c3cccc(NC(=O)c4ccc5c(c4)OCCO5)c3)cc2-c2ccncc2)cc1Cl`, the growth was 26.2% (inactive).

Turning to `C=C1C(=O)O[C@H]2[C@H]1CC/C(COC(=O)NCc1cc(OC)c(OC)c(OC)c1)=C\CC[C@@]1(C)O[C@@H]21`, the growth is 35.4% (inactive).

For the compound `Nc1[nH]nc(Nc2ccccc2)c1-c1nc2ccccc2s1`, the growth is 17.5% (inactive).

Regarding `CCCSC1=NC2C(N(CC)C(=O)N2CC)N1/N=C/C=C/c1ccccc1[N+](=O)[O-]` (stereo not drawn), the growth was 29.9% (inactive).

Consider `Nc1n[nH]c2cccc(C#Cc3cccc(NC(=O)c4cccc(OC(F)(F)F)c4)c3)c12`, for which the growth was 106% (inactive).

(Values after PubChem BioAssay (NCI).)
